Holding throughout (parameters): species or system human, MV4-11 + K-562 + COLO205 + SK-N-BE2 + OVCAR-8
For one test, the system named is CDK17. The conditions noted are these: read-out: apparent Kd, n = 1.
A further test concerns MAPK10. The conditions noted are these: read-out: apparent Kd, n = 1.
Another test deals with MAPK8. The conditions noted are these: read-out: apparent Kd, n = 1.
For the next test, the system named is MARK2. The conditions noted are these: read-out: apparent Kd; compound concentrations:100 nM and 1000 nM (sheet 'Samples'); n = 1.
Another test has as its system PHKG2. The conditions noted are these: read-out: apparent Kd; compound concentrations:100 nM and 1000 nM (sheet 'Samples'); n = 1.
In another test the test system is STK16. The settings on record: read-out: apparent Kd, n = 1.
Another test concerns STK3. The settings on record: read-out: apparent Kd, n = 1.
The next test has as its system TNIK. The settings on record: read-out: apparent Kd, n = 1.
The test system of another test is PRKX. The settings on record: read-out: apparent Kd, n = 1.
Another test has as its system ROCK2. The settings on record: read-out: apparent Kd, n = 1.
A further test deals with CSNK1A1. The settings on record: read-out: apparent Kd, compound concentrations: 100 nM and 1000 nM (sheet 'Samples'), n = 1.
The next test deals with BUB1. The conditions noted are these: read-out: apparent Kd; compound concentrations:100 nM and 1000 nM (sheet 'Samples'); n = 1.
In another test the test system is RIOK2. The conditions noted are these: read-out: apparent Kd, n = 1.
In the next test the test system is HCK. The conditions noted are these: read-out: apparent Kd; compound concentrations: 100 nM and 1000 nM (sheet 'Samples'), CATDS: 4.52340510871738E-2; n = 1.
The subject of a further test is SRC. The settings on record: read-out: apparent Kd; compound concentrations: 100 nM and 1000 nM (sheet 'Samples'), CATDS: 5.0295032408805701E-2; n = 1.
The subject of the next test is CSNK1E. The settings on record: read-out: apparent Kd; compound concentrations:100 nM and 1000 nM (sheet 'Samples'); n = 1.
The test system of the next test is EPHA2. The conditions noted are these: read-out: apparent Kd; compound concentrations: 100 nM and 1000 nM (sheet 'Samples'), CATDS: 2.1099204097422001E-2; n = 1.
[1] abbreviates: compound concentrations:100 nM and 1000 nM (sheet 'Samples').

Like-named read-outs stand apart in the source and are kept apart here.

Take `COc1cc[nH]c1/C=C1\C(=O)Nc2ccc(F)c(C#C[C@@H](O)[C@@H](N)[C@@H](C)O)c21` [RO0283120-000]: the potency estimated from few doses in the test on CDK17 (setting [1]) was 774 nM; in the test with MAPK10 (setting [1]) it was 654 nM; in the test on MAPK8 (setting [1]) it was 942 nM; with MARK2 it was 803 nM; in the test with PHKG2, 669 nM; with STK16 (setting [1]) it was 1230 nM. For the same compound, in the test on STK3 (setting [1]), the potency estimated from few doses is 680 nM.
Consider `O=C(Nc1n[nH]c2nc(-c3ccccc3O)ccc12)C1CC1` [SB-711880], for which the potency estimated from few doses in the test with MARK2 is 2380 nM; in the test with PHKG2, 1550 nM; in the test on STK3 (setting [1]) it was 483 nM; with TNIK (setting [1]) it was 1150 nM.
Turning to `CC(C)N1CC(=O)N(C)c2cnc(Nc3cccc(S(=O)(=O)CCN4CCOCC4)c3)nc21` [BI00009348], the potency estimated from few doses with STK16 (compound concentrations: 100 nM and 1000 nM (sheet 'Samples'), CATDS: 5.8221493759355002E-2) is 1180 nM.
In the case of `Cl.Cl.NC[C@H](CC1CCCCC1)NC(=O)c1ccc(-c2ccnc3[nH]ccc23)s1.NC[C@H](CC1CCCCC1)NC(=O)c1ccc(-c2ccnc3[nH]ccc23)s1` [GSK1581428A], the potency estimated from few doses with PRKX (setting [1]) is 14.8 nM; in the test on ROCK2 (setting [1]) it was 22.8 nM.
Regarding `Cl.Cl.NCC(NC(=O)c1cc(-c2ccnc3[nH]ccc23)cs1)c1ccccc1.NCC(NC(=O)c1cc(-c2ccnc3[nH]ccc23)cs1)c1ccccc1` (stereo not shown) [GSK1229959A], the potency estimated from few doses in the test with CSNK1A1 (CATDS: 1.7292199039589701E-2) was 1760 nM; in the test on PRKX (compound concentrations: 100 nM and 1000 nM (sheet 'Samples'), CATDS: 6.1031439007252199E-2) it was 21.6 nM; with ROCK2 (compound concentrations: 100 nM and 1000 nM (sheet 'Samples'), CATDS: 0.12516480015121101) it was 6.2 nM.
Turning to `CCn1c(-c2nonc2N)nc2cncc(C(=O)N3CC[C@H](N)C3)c21.Cl` [SB-772077-B], the potency estimated from few doses in the test on BUB1 is 1790 nM; with PRKX (setting [1]), 177 nM; in the test on ROCK2 (setting [1]), 11.6 nM.
For the compound `NS(=O)(=O)c1ccc(N/N=C2\C(=O)Nc3ccc4ncccc4c32)cc1` [GW305178X], the potency estimated from few doses was 544 nM with CDK17 (compound concentrations: 100 nM and 1000 nM (sheet 'Samples'), CATDS: 6.1858788217922803E-2); 1580 nM in the test with STK3 (compound concentrations: 100 nM and 1000 nM (sheet 'Samples'), CATDS: 4.2852870715448799E-2).
On to `CNc1nccc(-c2ccc3c(N)n[nH]c3c2)n1` [GSK2206003A], for which, in the test with RIOK2 (compound concentrations: 100 nM and 1000 nM (sheet 'Samples'), CATDS: 5.2095061468969701E-2), the potency estimated from few doses is 1360 nM.
`CN(C)c1ccc2c(c1)/C(=C/Nc1ccc(S(N)(=O)=O)cc1)C(=O)N2` [GW416469X]: in the test on STK3 (compound concentrations: 100 nM and 1000 nM (sheet 'Samples'), CATDS: 7.8286215558842895E-2), the potency estimated from few doses is 1330 nM.
With `COc1ccc(Nc2nccc(NCCNC(=O)Nc3cc(C)ccc3C)n2)cc1` [GSK1379899A], the potency estimated from few doses is 2320 nM in the test on CSNK1A1 (CATDS: 3.9039606822866203E-2), 1500 nM in the test with HCK and 1150 nM in the test with SRC.
Regarding `CCn1c(-c2nonc2N)nc2cncc(Br)c21` [SB-738004], the potency estimated from few doses in the test with ROCK2 (setting [1]) is 84.1 nM.
Consider `Cc1occc1-c1nc(N)c(OC[C@@H](N)Cc2c[nH]c3ccccc23)cc1-c1cc2c(C)n[nH]c2cn1` [GSK1660450B], for which the potency estimated from few doses is 144 nM in the test on CSNK1E, 639 nM in the test with MARK2, 93.5 nM in the test with STK3 (setting [1]) and 696 nM in the test with TNIK (setting [1]).
Take `Cl.Nc1nc(-c2ccc3c(c2)C(=Cc2cc(Br)c(O)c(Br)c2)C(=O)N3)cs1` [GW407323A]: the potency estimated from few doses with CDK17 (compound concentrations: 100 nM and 1000 nM (sheet 'Samples'), CATDS: 2.78233460707746E-2) is 2030 nM; with TNIK (compound concentrations: 100 nM and 1000 nM (sheet 'Samples'), CATDS: 0.10928508706444801), 58.6 nM.
As for `Nc1nc(-c2ccc3c(N)n[nH]c3c2)cc(N2CCCC(NC(=O)c3ccccc3)C2)n1` (stereo not shown) [GSK2286775B], in the test with RIOK2 (setting [1]), the potency estimated from few doses was 1860 nM.
As for `Cc1cc(NC(=O)c2cccc(NC(=O)/C=C/CN(C)C)c2)ccc1Nc1nccc(-c2cccnc2)n1` [JNK-IN-7], the potency estimated from few doses in the test on CSNK1E is 2010 nM; in the test with MAPK8 (compound concentrations: 100 nM and 1000 nM (sheet 'Samples'), CATDS: 0.361738634517147), 10.7 nM; with RIOK2 (setting [1]), 720 nM.
In the case of `CCC(CC)(CC)n1cnc2c(N)ncnc21` [SKF-97620], the potency estimated from few doses is 2040 nM in the test with CSNK1A1 (CATDS: 2.3982037208091899E-2); 1890 nM in the test on ROCK2 (compound concentrations: 100 nM and 1000 nM (sheet 'Samples'), CATDS: 2.44983042375609E-2); 1810 nM in the test on STK16 (compound concentrations: 100 nM and 1000 nM (sheet 'Samples'), CATDS: 2.4791853580208099E-2).
For the compound `Cl.Cn1c(=O)c(Cc2ccccc2F)cc2cnc(NC3CCOCC3)nc21` [RO3305377-001], the potency estimated from few doses with EPHA2 was 976 nM; in the test with MAPK10 (compound concentrations: 100 nM and 1000 nM (sheet 'Samples'), CATDS: 2.2981904071827101E-2), 800 nM.

Source of the values: PMC11062922 (Nature Chemical Biology, 2023).
